Records with an inconclusive call do not appear. Calls of active or inactive are those of the source. Rule for the calls, unless noted: active = hit-call score of the fitted dose curve at least 0.9, where 1 is the maximum; inconclusive = response in the unintended direction; inactive = score below 0.9.
Legend:
[1] = biological target: Retinoic acid receptor alpha (Homo sapiens) (UniProt P10276); experiment: ATG_DR5_RAR_CIS: Attagene CIS-FACTORIAL HepG2 Assay for human Retinoic Acid Receptor Alpha (RARE), DR5 submotif (AID 2282934; active = hit-call score of the fitted dose curve at least 0.9, where 1 is the maximum; inactive = score below 0.9); details: HepG2 Attagene cis-factorial RARE DR5 reporter, mRNA; actives raise or lower the signal
Chain of Retinoic acid receptor alpha (Homo sapiens) (P10276 whole entry, looked up): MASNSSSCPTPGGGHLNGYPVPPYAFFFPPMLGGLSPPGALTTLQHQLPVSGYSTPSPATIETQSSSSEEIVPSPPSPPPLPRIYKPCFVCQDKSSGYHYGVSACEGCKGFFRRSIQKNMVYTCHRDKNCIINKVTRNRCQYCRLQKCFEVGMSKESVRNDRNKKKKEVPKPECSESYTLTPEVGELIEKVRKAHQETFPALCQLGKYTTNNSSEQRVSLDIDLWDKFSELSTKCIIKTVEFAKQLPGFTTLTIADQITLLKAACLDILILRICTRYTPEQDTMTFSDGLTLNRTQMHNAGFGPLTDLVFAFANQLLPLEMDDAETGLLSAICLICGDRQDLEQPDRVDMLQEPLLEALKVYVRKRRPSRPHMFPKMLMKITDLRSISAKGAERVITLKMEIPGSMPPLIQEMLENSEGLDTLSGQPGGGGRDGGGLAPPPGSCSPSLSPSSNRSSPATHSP
How it was run: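 Reporter transcripts from a DR5-regulated unit, measured via RT-PCR plus capillary electrophoresis, reflect endogenous RAR activity in transiently transfected human HepG2 liver cells. Exposure lasted 24 h; gain or loss of signal scored against DMSO.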

[2] = ATG_GLI_CIS: Attagene CIS-FACTORIAL HepG2 Assay for human Zinc Finger Protein GLI1 (AID 2282945; active = hit-call score of the fitted dose curve at least 0.9, where 1 is the maximum; inactive = score below 0.9); details: HepG2, Attagene cis-factorial reporter mRNA, GLI element; actives raise or lower the signal
How it was run: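 Bidirectional curve fits relative to DMSO, using reporter mRNA levels from RT-PCR plus capillary electrophoresis. Cells were HepG2 transiently carrying cis-regulated reporter constructs, harvested 24 h after dosing.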

[3] = ATG_GRE_CIS: Attagene CIS-FACTORIAL HepG2 Assay for human Glucocorticoid Response Elements (GRE) (AID 2282947; active = hit-call score of the fitted dose curve at least 0.9, where 1 is the maximum; inactive = score below 0.9); details: HepG2 GRE cis-reporter, Attagene multiplex mRNA; actives raise or lower the signal
How it was run: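 Multiplexed cis-reporter mRNA induction, HepG2, 24 h post-dose. RT-PCR, FAM-labelled, HpaI-digested amplicons by CE. Bidirectional fit vs DMSO.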

[4] = ATG_PBREM_CIS: Attagene CIS-FACTORIAL HepG2 Assay for human Phenobarbital-responsive Enhancer Module (PBREM) (AID 2282955; active = hit-call score of the fitted dose curve at least 0.9, where 1 is the maximum; inactive = score below 0.9); details: HepG2 PBREM cis-reporter, Attagene multiplexed transcription; actives raise or lower the signal
How it was run: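 Endogenous transcription factors in human liver HepG2 cells drive a PBREM cis-element reporter, whose transcript level after 24 h treatment is quantified by RT-PCR with capillary electrophoresis; activity fitted in both directions against DMSO.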

[5] = biological target: X-box-binding protein 1 (Homo sapiens) (UniProt P17861); experiment: ATG_Xbp1_CIS: Attagene CIS-FACTORIAL HepG2 Assay for human X-box Binding Protein 1 (XBP1) (AID 2282972; active = hit-call score of the fitted dose curve at least 0.9, where 1 is the maximum; inactive = score below 0.9); details: HepG2 XBP1 cis-element reporter, Attagene multiplex; actives raise or lower the signal
Chain of X-box-binding protein 1 (Homo sapiens) (P17861 whole entry, looked up): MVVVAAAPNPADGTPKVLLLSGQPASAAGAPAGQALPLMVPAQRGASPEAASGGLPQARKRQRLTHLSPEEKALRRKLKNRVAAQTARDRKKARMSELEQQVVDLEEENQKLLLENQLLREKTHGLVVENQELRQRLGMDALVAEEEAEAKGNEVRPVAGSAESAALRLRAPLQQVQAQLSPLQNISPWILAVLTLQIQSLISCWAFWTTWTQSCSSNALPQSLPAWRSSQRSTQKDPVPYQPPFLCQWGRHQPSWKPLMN
How it was run: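 Reporter transcripts were quantified by RT-PCR with fluorescent primer extension and capillary electrophoresis after 24 h chemical exposure. Cells: transiently transfected HepG2 carrying cis-regulated reporter constructs; data fitted bidirectionally relative to DMSO.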

[6] = ATG_GAL4_TRANS: Attagene TRANS-FACTORIAL HepG2 Assay for GAL4 (Internal Marker) (AID 2282976); details: HepG2 Attagene TRANS GAL4 internal marker reporter
How it was run: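 RT-PCR/capillary electrophoresis readout of reporter mRNA. HepG2, transient MRTU transfection (GAL4-UAS reporters), 24 h compound exposure. Background-control endpoint, positive direction vs DMSO baseline.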

[7] = biological target: Hepatocyte nuclear factor 4-alpha (Homo sapiens) (UniProt P41235); experiment: ATG_HNF4a_TRANS: Attagene TRANS-FACTORIAL HepG2 Assay for human Hepatocyte Nuclear Factor 4 alpha (HNF4a) (AID 2282982); details: HepG2 HNF4a transactivation reporter, mRNA readout
Chain of Hepatocyte nuclear factor 4-alpha (Homo sapiens) (P41235 whole entry, looked up): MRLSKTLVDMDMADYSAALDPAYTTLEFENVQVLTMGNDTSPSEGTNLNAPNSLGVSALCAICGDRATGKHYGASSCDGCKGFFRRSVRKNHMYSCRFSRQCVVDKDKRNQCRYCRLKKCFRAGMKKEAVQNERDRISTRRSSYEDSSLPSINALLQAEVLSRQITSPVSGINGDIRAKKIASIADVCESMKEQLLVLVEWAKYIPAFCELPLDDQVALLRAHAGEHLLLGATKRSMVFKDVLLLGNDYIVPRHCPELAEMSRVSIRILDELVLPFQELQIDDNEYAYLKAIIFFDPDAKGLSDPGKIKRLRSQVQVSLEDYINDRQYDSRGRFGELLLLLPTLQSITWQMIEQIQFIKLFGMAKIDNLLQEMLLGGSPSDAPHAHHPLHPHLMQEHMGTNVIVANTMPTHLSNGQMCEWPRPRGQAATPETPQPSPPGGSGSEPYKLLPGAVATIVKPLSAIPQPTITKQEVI
How it was run: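 Multiplexed reporter assay: transfected HepG2, 24 h exposure, total RNA → oligo(dT) RT → PCR → 6-FAM extension → HpaI digest → CE fluorescence. DMSO = negative control.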

[8] = biological target: Nuclear respiratory factor 1 (Homo sapiens) (UniProt Q16656); experiment: ATG_NRF1_CIS: Attagene CIS-FACTORIAL HepG2 Assay for human Nuclear Respiratory Factor 1 (NRF1) Orphan Gene (AID 2282987; active = hit-call score of the fitted dose curve at least 0.9, where 1 is the maximum; inactive = score below 0.9); details: HepG2 NRF1 cis-element reporter, Attagene multiplex; actives raise or lower the signal
Chain of Nuclear respiratory factor 1 (Homo sapiens) (Q16656 whole entry, looked up): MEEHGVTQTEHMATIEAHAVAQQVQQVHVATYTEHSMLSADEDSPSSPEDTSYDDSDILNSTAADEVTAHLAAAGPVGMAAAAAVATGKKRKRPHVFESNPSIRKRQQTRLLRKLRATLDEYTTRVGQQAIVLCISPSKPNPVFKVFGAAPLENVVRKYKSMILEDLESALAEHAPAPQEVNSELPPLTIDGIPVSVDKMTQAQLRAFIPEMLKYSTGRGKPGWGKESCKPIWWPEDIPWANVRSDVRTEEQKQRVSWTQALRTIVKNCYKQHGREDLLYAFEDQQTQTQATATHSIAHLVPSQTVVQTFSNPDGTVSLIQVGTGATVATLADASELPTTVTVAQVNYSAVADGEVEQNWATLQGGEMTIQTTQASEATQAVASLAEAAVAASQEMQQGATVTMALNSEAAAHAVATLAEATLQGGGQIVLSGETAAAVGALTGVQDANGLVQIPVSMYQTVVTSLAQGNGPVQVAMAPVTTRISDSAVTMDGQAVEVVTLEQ
How it was run: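 Multiplexed cis-reporter assay, HepG2 cells, 24 h treatment. Total RNA → oligo(dT) RT → PCR with reporter-specific primers → 6-FAM primer extension → HpaI cut → CE. Bidirectional fit vs DMSO.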

[9] = ATG_Oct_MLP_CIS: Attagene CIS-FACTORIAL HepG2 Assay for human Octamer-Binding Transcription Factor (Oct) (AID 2282993; active = hit-call score of the fitted dose curve at least 0.9, where 1 is the maximum; inactive = score below 0.9); details: HepG2 Attagene cis-factorial Oct reporter, mRNA; actives raise or lower the signal
How it was run: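 HepG2, transient MRTU transfection, cis promoter elements; 24 h dosing; RT-PCR/CE fluorescence read-out of reporter mRNA; fit both directions vs DMSO.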

[10] = biological target: human Retinoid X Receptor beta (RXRb), RXRB (gene 6257) (UniProt P28702); experiment: ATG_RXRb_TRANS: Attagene TRANS-FACTORIAL HepG2 Assay for human Retinoid X Receptor beta (RXRb) (AID 2283013)
Chain of human Retinoid X Receptor beta (RXRb), RXRB (gene 6257) (P28702 whole entry, looked up, the tested form may be a part): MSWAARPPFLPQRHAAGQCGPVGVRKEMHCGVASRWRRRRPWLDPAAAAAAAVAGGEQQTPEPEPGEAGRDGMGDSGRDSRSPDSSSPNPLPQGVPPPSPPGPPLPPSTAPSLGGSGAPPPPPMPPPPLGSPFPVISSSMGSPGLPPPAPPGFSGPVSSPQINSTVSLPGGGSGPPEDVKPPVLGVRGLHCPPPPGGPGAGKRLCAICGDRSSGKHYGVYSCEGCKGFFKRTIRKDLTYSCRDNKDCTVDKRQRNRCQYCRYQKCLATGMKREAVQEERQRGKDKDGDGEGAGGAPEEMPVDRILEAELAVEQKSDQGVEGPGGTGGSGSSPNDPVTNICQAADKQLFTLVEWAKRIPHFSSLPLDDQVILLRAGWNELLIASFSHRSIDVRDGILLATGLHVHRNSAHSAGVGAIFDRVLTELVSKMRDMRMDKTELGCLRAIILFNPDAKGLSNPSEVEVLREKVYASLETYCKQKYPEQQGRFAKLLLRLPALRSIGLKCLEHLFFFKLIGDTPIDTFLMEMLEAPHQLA
How it was run: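 After a 24 h incubation with test chemical, transfected HepG2 cells carrying NR-Gal4 fusions and GAL4-UAS reporter transcription units yield RNA whose reporter cDNA is FAM-labelled, HpaI-cut and sized by capillary electrophoresis; increases over DMSO are scored.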

[11] = TOX21_p53_BLA_p2_viability: Viability Assessment in the Tox21 HCT-116 p53 Agonism Beta-lactamase Assay, Phase 2 (AID 2283591);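 note: actives lower the ATP signal meaning cytotoxicity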
How it was run: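 Cytotoxicity readout: CellTiter-Glo ATP luminescence, 30 min at room temperature, after the beta-lactamase read. Cells were HCT116 exposed 16 h at 37C to compounds pin-transferred at 217-fold dilution from DMSO stocks.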

[12] = biological target: Cellular tumor antigen p53 (Homo sapiens) (UniProt P04637); experiment: TOX21_p53_BLA_p2_ratio: Tox21 HCT-116 p53 Agonism Beta-lactamase Assay, Ratio, Phase 2 (AID 2283592)
Chain of Cellular tumor antigen p53 (Homo sapiens) (P04637 whole entry, looked up): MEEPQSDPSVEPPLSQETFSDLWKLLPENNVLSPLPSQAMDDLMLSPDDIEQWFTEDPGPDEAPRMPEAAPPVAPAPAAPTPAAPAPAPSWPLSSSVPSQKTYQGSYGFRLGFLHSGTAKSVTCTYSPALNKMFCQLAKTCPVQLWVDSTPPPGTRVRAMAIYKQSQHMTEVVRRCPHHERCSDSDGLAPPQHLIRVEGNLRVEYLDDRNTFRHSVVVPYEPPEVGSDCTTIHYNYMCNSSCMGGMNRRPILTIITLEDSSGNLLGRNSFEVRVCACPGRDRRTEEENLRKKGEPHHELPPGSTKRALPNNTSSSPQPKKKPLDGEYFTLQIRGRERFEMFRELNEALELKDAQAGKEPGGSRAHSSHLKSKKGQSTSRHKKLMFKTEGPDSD
How it was run: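 Readout: blue/green (460/530 nm) FRET emission ratio after 2 h CCF4-AM loading at room temperature, excitation 405 nm. HCT116 p53 bla cells, 16 h compound exposure at 37C, 5% CO2; agonist direction fitted against DMSO baseline.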

[13] = biological target: Cellular tumor antigen p53 (Homo sapiens) (UniProt P04637); experiment: TOX21_p53_BLA_p3_ratio: Tox21 HCT-116 p53 Agonism Beta-lactamase Assay, Ratio, Phase 3 (AID 2283596)
How it was run: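 Cells were seeded at 4000/well, rested 5 h at 37C, then dosed with DMSO compound solutions (217-fold dilution) for 16 h. CCF4-AM substrate was loaded for 2 h at room temperature, and the 460/530 nm emission ratio was fitted for gain of signal versus DMSO.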

[14] = biological target: Cellular tumor antigen p53 (Homo sapiens) (UniProt P04637); experiment: TOX21_p53_BLA_p5_ratio: Tox21 HCT-116 p53 Agonism Beta-lactamase Assay, Ratio, Phase 5 (AID 2283599)
How it was run: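 Beta-lactamase reporter ratio (blue 460 nm over green 530 nm, 405 nm excitation) after 2 h CCF4-AM loading, in HCT-116 cells exposed 16 h at 37 C to compounds pinned at 217-fold dilution. Increases relative to DMSO baseline scored.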

[15] = TOX21_p53_BLA_p5_viability: Viability Assessment in the Tox21 HCT-116 p53 Agonism Beta-lactamase Assay, Phase 5 (AID 2283600)
How it was run: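 ATP luminescence (CellTiter-Glo, 30 min, RT) served as the viability read-out, with loss of signal indicating cytotoxicity. Compounds in DMSO were pinned at a 217-fold dilution onto 4000 cells/well and incubated 16 h, 37C.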

[16] = biological target: Cellular tumor antigen p53 (Homo sapiens) (UniProt P04637); experiment: TOX21_p53_BLA_p4_ratio: Tox21 HCT-116 p53 Agonism Beta-lactamase Assay, Ratio, Phase 4 (AID 2283601)
How it was run: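 Signal is the blue/green (460nm/530nm) ratio of cleaved versus uncleaved CCF4-AM substrate, read after 2 h substrate loading. Cells were HCT116 carrying the p53-responsive beta-lactamase reporter, dosed 16 h at 37C, 5% CO2; CellTiter-Glo measured in parallel.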

[17] = ATG_M_32_TRANS: Attagene TRANS-FACTORIAL HepG2 Assay for M32 Transcription Factor (Internal Marker) (AID 2282984); details: HepG2 Attagene TRANS M32 internal marker reporter
How it was run: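 Cell-based TRANS-format assay in HepG2: exogenous chimeric GAL4 reporter units transiently expressed, compounds applied 24 h. Reporter mRNA detected by RT-PCR plus capillary electrophoresis; this readout is an internal background marker.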

[18] = biological target: Transcriptional activator Myb (Homo sapiens) (UniProt P10242); experiment: ATG_Myb_CIS: Attagene CIS-FACTORIAL HepG2 Assay for human Myeloblastosis (Myb) Proto-Oncogene Transcription Factor (AID 2282986; active = hit-call score of the fitted dose curve at least 0.9, where 1 is the maximum; inactive = score below 0.9); details: HepG2 Attagene CIS-FACTORIAL Myb reporter transcription; actives raise or lower the signal
Chain of Transcriptional activator Myb (Homo sapiens) (P10242 whole entry, looked up): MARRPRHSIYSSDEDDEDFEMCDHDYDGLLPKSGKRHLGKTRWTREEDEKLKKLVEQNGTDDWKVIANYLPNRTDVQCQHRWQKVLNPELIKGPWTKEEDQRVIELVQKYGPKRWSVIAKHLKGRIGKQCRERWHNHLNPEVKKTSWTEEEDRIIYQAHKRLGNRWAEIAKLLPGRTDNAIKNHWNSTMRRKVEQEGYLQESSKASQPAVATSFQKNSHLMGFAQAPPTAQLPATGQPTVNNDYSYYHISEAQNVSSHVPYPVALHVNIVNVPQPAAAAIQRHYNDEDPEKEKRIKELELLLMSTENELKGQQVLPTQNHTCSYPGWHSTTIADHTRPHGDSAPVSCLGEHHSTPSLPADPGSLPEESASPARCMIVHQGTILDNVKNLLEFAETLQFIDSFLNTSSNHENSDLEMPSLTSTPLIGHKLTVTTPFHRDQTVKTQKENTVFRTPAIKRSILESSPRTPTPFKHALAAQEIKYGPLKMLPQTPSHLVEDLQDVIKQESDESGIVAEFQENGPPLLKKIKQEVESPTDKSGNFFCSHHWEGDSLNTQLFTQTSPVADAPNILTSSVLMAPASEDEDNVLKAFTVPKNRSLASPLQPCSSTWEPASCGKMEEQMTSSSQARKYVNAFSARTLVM
How it was run: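 Reporter transcript levels, quantified by fluorescent RT-PCR and capillary electrophoresis, serve as the read-out. Transfected HepG2 cells carrying cis-promoter reporter units are dosed for 24 hours, and curves are fitted bidirectionally against DMSO controls.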

[19] = ATG_NF_kB_CIS: Attagene CIS-FACTORIAL HepG2 Assay for human Nuclear Factor Kappa B (NF-kB) (AID 2282991; active = hit-call score of the fitted dose curve at least 0.9, where 1 is the maximum; inactive = score below 0.9); details: HepG2 Attagene cis-factorial NF-kB reporter mRNA; actives raise or lower the signal
How it was run: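 Transient MRTU transfection of human HepG2 liver cells → 24 h chemical exposure → total RNA, oligo(dT) RT → PCR, 6-FAM primer extension, HpaI digest 2 h 37 C → CE fragment analysis. Bidirectional fitting, DMSO negative control.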

[20] = ATG_TCF_b_cat_CIS: Attagene CIS-FACTORIAL HepG2 Assay for human T-Cell-Factor with beta-catenin (TCF/b-cat) (AID 2282965; active = hit-call score of the fitted dose curve at least 0.9, where 1 is the maximum; inactive = score below 0.9); details: HepG2 TCF/beta-catenin cis-reporter transcription, actives raise or lower the signal
How it was run: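 Endogenous TCF/LEF activity read as reporter transcript level via RT-PCR and capillary electrophoresis fluorescence in transfected HepG2, 24 h exposure; gain or loss of signal fitted against DMSO controls.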

Measured: AC50

O=C1NC(=O)[C@@H]2CC=CC[C@H]12
inactive: [1] | [2] | [3] | [4] | [5] | [6] | [7] | [8] | [9] | [10] | [11] | [12] | [13] | [14] | [15] | [16]

O=C1CCCCCCCCCCCCCC1
inactive: [1] | [3] | [4] | [5] | [17] | [18] | [8] | [19] | [9] | [12] | [13] | [14]
active: [10] 13 µM

CN1CCCC1
inactive: [1] | [2] | [4] | [5] | [6] | [7] | [17] | [18] | [19] | [9] | [11] | [12] | [14] | [16]

C=CC(C)(CCC=C(C)C)OC(=O)c1ccccc1 (centres undefined)
inactive: [1] | [2] | [3] | [20] | [5] | [17] | [18] | [8] | [19] | [9] | [11] | [12] | [13] | [14] | [16]

CCOC(=O)CC(=O)OCC
inactive: [1] | [3] | [20] | [5] | [6] | [7] | [18] | [8] | [11] | [12] | [13] | [14] | [15] | [16]

O=C1NC(=O)C2CC=CCC12 (centres undefined)
inactive: [1] | [2] | [3] | [4] | [20] | [7] | [18] | [8] | [11] | [12] | [13] | [15] | [16]

CCCCOC(=O)COc1ccc(Cl)cc1Cl
inactive: [1] | [2] | [4] | [20] | [5] | [7] | [17] | [8] | [19] | [9] | [10] | [11] | [12] | [13] | [14] | [15] | [16]

CCCCCCC1CCC(=O)O1 (centres undefined)
inactive: [1] | [2] | [4] | [20] | [6] | [7] | [17] | [8] | [9] | [10] | [11] | [12] | [13] | [14]

CCOc1ccc2c(c1)C(C)CC(C)(C)N2 (centres undefined)
inactive: [1] | [2] | [3] | [4] | [20] | [18] | [19] | [9]
active: [10] 37.7 µM

O=[N+]([O-])c1ccccc1C(F)(F)F
inactive: [1] | [2] | [4] | [5] | [6] | [7] | [18] | [8] | [9] | [12] | [13] | [14] | [15] | [16]
